Source: PubChem BioAssay (Tox21)
Records with an inconclusive call do not appear. The source made the active and inactive calls. Unless noted, calls come from the whole dose curve; as a rule, active = well fitted curve in the direction sought with a large enough effect in the repeat runs; inconclusive = weak or mixed curves; inactive = no such curve, though single readings can be large; an effect the other way counts as inactive or inconclusive.

Columns and labels:
[1] = qHTS assay to identify small molecule antagonists of the glucocorticoid receptor (GR) signaling pathway - cell viability counter screen (AID 720693); note: nearly all actives have a fitted effect of over 55% in size
[2] = qHTS assay for identifying genotoxic compounds that show differential cytotoxicity against isogenic chicken DT40 cell lines with known DNA damage response pathways - wild type cell line (AID 743012); note: nearly all actives have a fitted effect of over 60% in size; note: potency is the fitted concentration of half-maximal effect
In short: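 Parental DNA repair-proficient DT40 cells, 300 per well, were pre-incubated ~0.5 h at 37 C/5% CO2, pin-dosed with compounds in DMSO, then incubated 40 h. Viability was read as CellTiter-Glo luminescence after 30 min at room temperature.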

[3] = qHTS assay for identifying genotoxic compounds that show differential cytotoxicity against isogenic chicken DT40 cell lines with known DNA damage response pathways - Rev3 mutant cell line (AID 743014); note: nearly all actives have a fitted effect of over 55% in size; note: potency is the fitted concentration of half-maximal effect
[4] = qHTS assay for identifying genotoxic compounds that show differential cytotoxicity against isogenic chicken DT40 cell lines with known DNA damage response pathways - Rad54/Ku70 mutant cell line (AID 743015); note: nearly all actives have a fitted effect of over 60% in size; note: potency is the fitted concentration of half-maximal effect
[5] = target: Androgen receptor (Homo sapiens) (UniProt P10275); experiment: qHTS assay to identify small molecule agonists of the androgen receptor (AR) signaling pathway (AID 743036; active = well fitted activation curve with a large enough effect in the signal ratio in the repeat runs, with a control signal flat, not every such curve was filed as active; the % refers to the signal ratio)
In short: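 In this Tox21 qHTS, 2,000 HEK293 AR-bla cells per well were incubated with compounds for 16 h at 37C and 5% CO2. Fluorescence intensity was recorded 2 h after adding LiveBLAzer B/G FRET substrate at room temperature.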

[6] = target: Androgen receptor (Homo sapiens) (UniProt P10275); experiment: qHTS assay to identify small molecule agonists of the androgen receptor (AR) signaling pathway using the MDA cell line (AID 743040; note: nearly all actives have a fitted effect of over 20% in size)
In short: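 After a 5 h incubation at 37C and 0% CO2, MDA-kb2 reporter cells were dosed with compounds in DMSO and kept 16 h under the same conditions. Luciferase activity was then read as luminescence with ONE-Glo.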

[7] = qHTS assay to identify small molecule antagonists of the androgen receptor (AR) signaling pathway using the MDA cell line - cell viability counter screen (AID 743041; note: nearly all actives have a fitted effect of over 45% in size)
In short: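 R1881-driven MDA-kb2 AR-luc cells, 3,000/well, were dosed with library compounds for 16 h; cell health came from CellTiter-Fluor fluorescence in the reporter wells.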

[8] = target: Androgen receptor (Homo sapiens) (UniProt P10275); experiment: qHTS assay to identify small molecule antagonists of the androgen receptor (AR) signaling pathway using the MDA cell line (AID 743042; note: nearly all actives have a fitted effect of over 55% in size)
In short: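 Antagonist mode: compounds plus R1881 agonist added to MDA-kb2 AR-luc cells, incubated 16 h at 37C. Luciferase reporter luminescence quantified, with multiplexed CellTiter-Fluor readout for cell viability.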

[9] = qHTS assay to identify small molecule antagonists of the thyroid receptor (TR) signaling pathway (AID 743065); note: nearly all actives have a fitted effect of over 55% in size; note: potency is the fitted concentration of half-maximal effect
In short: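 Antagonism measured as loss of luciferase signal in GH3 cells stably carrying a TRE-luciferase reporter, co-treated with compound and T3 (1 nM final) for 23.5 h at 37 C. Viability was read in the same well by CellTiter-Fluor.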

[10] = test system: thyroid hormone receptor (rat, GH3 cells); experiment: qHTS assay to identify small molecule agonists of the thyroid receptor (TR) signaling pathway (AID 743066; calls by dose curve)
[11] = target: Estrogen receptor (Homo sapiens) (UniProt P03372); experiment: qHTS assay to identify small molecule antagonists of the estrogen receptor alpha (ER-alpha) signaling pathway (AID 743069; active = well fitted curve in the direction sought with a large enough effect in the signal ratio in the repeat runs, not every such curve was filed as active; the % refers to the signal ratio)
In short: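 Compound effects are measured against 17beta-estradiol stimulation in HEK293 cells with a UAS-controlled beta-lactamase reporter for ER-alpha. Exposure lasts 18 hr at 37C; LiveBLAzer B/G FRET substrate follows for 2 hr at room temperature.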

[12] = qHTS assay to identify small molecule antagonists of the estrogen receptor alpha (ER-alpha) signaling pathway - cell viability counter screen (AID 743074; calls by dose curve;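 note: HEK293 cells carrying ER-alpha-UAS-bla reporter stimulated with 17beta-estradiol; nearly all actives have a fitted effect of over 45% in size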)
[13] = target: Estrogen receptor (Homo sapiens) (UniProt P03372); experiment: qHTS assay to identify small molecule agonists of the estrogen receptor alpha (ER-alpha) signaling pathway (AID 743075; calls by dose curve)
[14] = target: Estrogen receptor (Homo sapiens) (UniProt P03372); experiment: qHTS assay to identify small molecule agonists of the estrogen receptor alpha (ER-alpha) signaling pathway using the BG1 cell line (AID 743079); note: nearly all actives have a fitted effect of over 20% in size
[15] = qHTS assay to identify small molecule antagonists of the estrogen receptor alpha (ER-alpha) signaling pathway using the BG1 cell line (AID 743080; calls by dose curve;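 note: BG1 cells stimulated with 17beta-estradiol alongside compound; series mostly up to about 70 µM; nearly all actives have a fitted effect of over 25% in size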)
In short: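 BG1Luc4E2, endogenous ER-alpha, 4xERE-luc; 5 d charcoal-stripped FBS, phenol red free; 24 h plating; cpd + 17beta-estradiol 21.5 h, 37 C/5% CO2; CellTiter-Fluor viability 30 min, then ONE-Glo luciferase 30 min RT.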

[16] = qHTS assay to identify small molecule antagonists of the estrogen receptor alpha (ER-alpha) signaling pathway using the BG1 cell line - cell viability counter screen (AID 743081);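 note: compound given together with 17beta-estradiol as the ER stimulus; series mostly up to about 70 µM; nearly all actives have a fitted effect of over 45% in size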
Aromatase (Homo sapiens) = Aromatase (Homo sapiens) (UniProt P11511); experiment: qHTS assay to identify aromatase inhibitors (AID 743083)
[17] = qHTS assay to identify aromatase inhibitors - cell viability counter screen (AID 743084); note: potency is the fitted concentration of half-maximal effect
[18] = qHTS assay to identify small molecule antagonists of the thyroid receptor (TR) signaling pathway - cell viability counter screen (AID 743064); note: nearly all actives have a fitted effect of over 50% in size
In short: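 Counter screen for cytotoxicity: compound plus T3 (1 nM final) on GH3.TRE-Luc cells, 23.5 h at 37 °C, then fluorescence viability readout with CellTiter-Fluor.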

[19] = qHTS assay to identify small molecule antagonists of the androgen receptor (AR) signaling pathway - cell viability counter screen (AID 743033; note: nearly all actives have a fitted effect of over 45% in size)

Measured: Potency

Chain of Androgen receptor (Homo sapiens) (P10275 whole entry, looked up): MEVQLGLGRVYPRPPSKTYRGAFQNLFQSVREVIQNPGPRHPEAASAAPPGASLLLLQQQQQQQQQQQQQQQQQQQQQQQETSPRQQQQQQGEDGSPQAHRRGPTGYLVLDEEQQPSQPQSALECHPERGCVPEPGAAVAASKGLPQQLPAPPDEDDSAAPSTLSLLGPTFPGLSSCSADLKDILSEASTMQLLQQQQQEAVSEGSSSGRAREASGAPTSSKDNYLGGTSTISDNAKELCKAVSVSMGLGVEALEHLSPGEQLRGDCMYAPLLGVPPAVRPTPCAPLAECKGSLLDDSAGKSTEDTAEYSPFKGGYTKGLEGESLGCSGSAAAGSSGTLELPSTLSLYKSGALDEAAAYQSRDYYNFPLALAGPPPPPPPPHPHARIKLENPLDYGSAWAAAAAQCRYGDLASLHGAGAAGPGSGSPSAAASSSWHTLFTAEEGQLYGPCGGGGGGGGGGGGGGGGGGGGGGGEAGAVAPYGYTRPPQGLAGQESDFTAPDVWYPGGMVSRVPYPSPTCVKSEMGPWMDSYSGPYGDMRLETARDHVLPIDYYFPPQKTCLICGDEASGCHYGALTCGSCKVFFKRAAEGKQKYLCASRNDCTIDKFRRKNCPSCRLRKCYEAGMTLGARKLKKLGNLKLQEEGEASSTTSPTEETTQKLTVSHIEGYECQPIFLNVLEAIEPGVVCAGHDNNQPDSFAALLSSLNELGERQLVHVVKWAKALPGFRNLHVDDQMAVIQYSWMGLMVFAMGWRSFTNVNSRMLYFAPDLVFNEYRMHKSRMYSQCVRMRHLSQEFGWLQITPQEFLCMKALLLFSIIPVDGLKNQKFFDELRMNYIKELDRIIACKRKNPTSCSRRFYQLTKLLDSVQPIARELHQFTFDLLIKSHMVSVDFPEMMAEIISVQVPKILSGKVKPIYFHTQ
Chain of Aromatase (Homo sapiens) (P11511 whole entry, looked up): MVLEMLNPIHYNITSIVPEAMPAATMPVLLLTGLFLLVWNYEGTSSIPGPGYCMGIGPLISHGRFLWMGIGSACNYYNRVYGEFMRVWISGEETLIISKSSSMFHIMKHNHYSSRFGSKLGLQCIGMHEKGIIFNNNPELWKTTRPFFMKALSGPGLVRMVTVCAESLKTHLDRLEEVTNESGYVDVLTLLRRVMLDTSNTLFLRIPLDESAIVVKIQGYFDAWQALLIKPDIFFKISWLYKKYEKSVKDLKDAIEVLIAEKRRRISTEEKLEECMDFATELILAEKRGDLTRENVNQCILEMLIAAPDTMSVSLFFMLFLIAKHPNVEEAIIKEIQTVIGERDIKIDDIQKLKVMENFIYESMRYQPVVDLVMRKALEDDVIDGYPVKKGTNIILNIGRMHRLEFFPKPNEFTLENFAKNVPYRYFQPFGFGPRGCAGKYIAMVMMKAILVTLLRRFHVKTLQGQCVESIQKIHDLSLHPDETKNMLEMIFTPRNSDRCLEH
Chain of Estrogen receptor (Homo sapiens) (P03372 whole entry, looked up): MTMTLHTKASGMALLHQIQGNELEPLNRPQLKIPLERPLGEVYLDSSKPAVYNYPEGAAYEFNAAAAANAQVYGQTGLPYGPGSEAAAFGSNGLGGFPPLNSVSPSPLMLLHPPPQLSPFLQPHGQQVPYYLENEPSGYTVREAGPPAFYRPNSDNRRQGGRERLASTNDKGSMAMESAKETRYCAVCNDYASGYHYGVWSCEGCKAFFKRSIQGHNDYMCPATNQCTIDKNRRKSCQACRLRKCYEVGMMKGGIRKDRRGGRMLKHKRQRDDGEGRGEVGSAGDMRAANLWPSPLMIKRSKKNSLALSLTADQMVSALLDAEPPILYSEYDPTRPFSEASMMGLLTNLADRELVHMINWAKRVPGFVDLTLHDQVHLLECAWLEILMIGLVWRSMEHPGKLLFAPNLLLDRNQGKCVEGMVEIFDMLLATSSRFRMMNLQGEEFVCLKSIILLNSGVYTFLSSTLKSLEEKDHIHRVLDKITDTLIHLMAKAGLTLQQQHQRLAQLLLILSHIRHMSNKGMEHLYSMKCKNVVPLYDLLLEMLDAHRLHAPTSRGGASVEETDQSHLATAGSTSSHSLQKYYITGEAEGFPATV

O=NN(CCCl)C(=O)NCCCl
inactive: [1] | [2] | [3] | [4] | [5] | [6] | [7] | [8] | [9] | [10] | [11] | [12] | [13] | [14] | [15] | [16] | Aromatase (Homo sapiens) | [17]

NC(=O)CCCCC(N)=O
inactive: [1] | [2] | [3] | [4] | [7] | [9] | [10] | [11] | [12] | [13] | [14] | [15] | [16] | Aromatase (Homo sapiens) | [17]

c1ccc2sc(SSc3nc4ccccc4s3)nc2c1
inactive: [1] | [2] | [3] | [4] | [7] | [18] | [9] | [10] | [11] | [12] | [13] | [14] | [15] | [16] | Aromatase (Homo sapiens) | [17]

Nc1ccc(NC(=O)c2ccc(N)cc2)cc1
inactive: [1] | [2] | [3] | [19] | [5] | [6] | [7] | [8] | [9] | [10] | [11] | [12] | [13] | [14] | [15] | [16]
active: [17] 54.5 µM

CCCCCc1ccco1
active: [2] 39.8 µM | [3] 44.7 µM | [4] 31.6 µM
inactive: [1] | [7] | [10] | [12] | [16] | Aromatase (Homo sapiens) | [17]

O=C(c1ccccc1)C1CCC1
inactive: [1] | [2] | [3] | [4] | [7] | [18] | [9] | [10] | [11] | [12] | [13] | [14] | [15] | [16] | Aromatase (Homo sapiens) | [17]

CCCCC(CC)COS(=O)(=O)O (centres undefined)
inactive: [1] | [2] | [3] | [4] | [7] | [18] | [9] | [10] | [11] | [12] | [13] | [14] | [15] | [16] | Aromatase (Homo sapiens) | [17]

C=CCOC(=O)COCCC(C)C
inactive: [1] | [2] | [3] | [4] | [7] | [18] | [9] | [10] | [11] | [12] | [13] | [14] | [15] | [16] | Aromatase (Homo sapiens)

CCN(CC)C(=O)N1CCN(C)CC1
inactive: [1] | [2] | [3] | [4] | [7] | [12] | [16] | Aromatase (Homo sapiens) | [17]

O=C(/C=C/c1ccc([N+](=O)[O-])cc1)c1ccccc1
inactive: [1] | [3] | [4] | [19] | [7] | [18] | [10] | [11] | [12] | [14] | [16] | Aromatase (Homo sapiens) | [17]
active: [9] 61.3 µM

Cc1ccc(N(CC2=NCCN2)c2cccc(O)c2)cc1
inactive: [1] | [19] | [7] | [10] | [11] | [12] | [13] | [15] | [16] | Aromatase (Homo sapiens) | [17]
active: [2] 23.7 µM

COC1CCC=CO1 (centres undefined)
inactive: [1] | [2] | [4] | [19] | [7] | [18] | [9] | [10] | [11] | [12] | [14] | [15] | [16] | Aromatase (Homo sapiens)

CNc1c2c(nn1C)CCCC2
inactive: [1] | [3] | [4] | [19] | [7] | [18] | [9] | [10] | [12] | [13] | [14] | [15] | [16] | Aromatase (Homo sapiens) | [17]

C[C@@H]1C[C@H]2[C@@H]3CCC4=CC(=O)C=C[C@]4(C)[C@@]3(F)[C@@H](O)C[C@]2(C)[C@@]1(O)C(=O)COP(=O)(O)O
inactive: [1] | [2] | [4] | [19] | [7] | [18] | [9] | [10] | [12] | [13] | [16] | Aromatase (Homo sapiens) | [17]

CC(C)(C)C1(CCc2ccc(Cl)cc2)CO1 (centres undefined)
inactive: [1] | [2] | [19] | [7] | [9] | [10] | [11] | [12] | [13] | [14] | [15] | [16] | Aromatase (Homo sapiens) | [17]

CCN(CC)C(=O)/C(C#N)=C/c1cc(O)c(O)c([N+](=O)[O-])c1
inactive: [1] | [2] | [4] | [19] | [6] | [7] | [8] | [9] | [10] | [11] | [12] | [13] | [14] | [15] | [16] | Aromatase (Homo sapiens)

O=C(O)c1cc(Cl)cc(Cl)c1O
inactive: [1] | [3] | [4] | [19] | [5] | [6] | [7] | [8] | [18] | [10] | [12] | [16] | Aromatase (Homo sapiens) | [17]
